The record followed here is PubChem BioAssay (NCATS).

Where “and” joins values, the source holds several entries; their conditions need not be identical. Identical values can stand only once. Inconclusive results are not listed. Where a structure was tested more than once in an assay, its records may differ in their call. Calls of active or inactive are those of the source. Unless noted, the call rests on the fitted dose curve.

Assay [1] can be described thus: Cytotoxicity counterscreen for inhibitors of SARS-CoV-2 cell entry (AID 1645845). Further: nearly all actives have a fitted effect of over 50% in size. A digest of the protocol: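 ATP-content luminescence (ATPLite 1step, 15 min RT) read after 48 h compound exposure of Expi293F cells stably expressing human ACE2; normalized to cells-only wells and media-only wells.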
For orientation: Counterscreens check selectivity or assay interference.

Assay [2] is described as follows: Primary qHTS to identify inhibitors of SARS-CoV-2 cell entry (AID 1645846). Further: nearly all actives have a fitted effect of over 45% in size. Further: potency means the concentration at half of the fitted maximal effect. As to conditions: activity change, negative = inhibition: at 57.1 µM (top of the series) unless noted. In a few lines:
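Inhibition of spike-mediated entry was scored in human ACE2-transfected Expi293F cells. Particles were MLV-pseudotyped with Wuhan-Hu-1 S carrying a 19-aa C-terminal deletion; signal was luciferase after two days, scaled between spike PP and fusion-protein-free PP.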

Assay [3] can be described thus: Primary qHTS for inhibitors of nuclear receptor binding SET domain protein 2 (NSD2) in an isogenic RCH-ACV NSD2 p.E1099K mutant (9B) (AID 1645876; active means well fitted curve in the direction sought with a large enough effect; an effect the other way counts as inactive or inconclusive; further: nearly all actives have a fitted effect of over 70% in size; further: potency means the concentration at half of the fitted maximal effect). (Quantitative high-throughput screening tests each substance at several concentrations.)
A short description of assay [4]: Primary qHTS for inhibitors of nuclear receptor binding SET domain protein 2 (NSD2) in an RCH-ACV wild type WT cells (2C) (AID 1645877; active means well fitted curve in the direction sought with a large enough effect; an effect the other way counts as inactive or inconclusive; further: nearly all actives have a fitted effect of over 70% in size; further: potency means the concentration at half of the fitted maximal effect).
Another assay has as its target Papain (Carica papaya) (UniProt P00784). Description: Primary qHTS assay for inhibitors of the protease papain (AID 1645873; active means well fitted curve in the direction sought with a large enough effect; an effect the other way counts as inactive or inconclusive;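 further: papain turnover of Z-FR-AMC read as the AMC fluorescence gain over 10 min; on the % scale 0 is the no-effect control and ±100 the full control effect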).
Assay [5] has as its target N-terminal Xaa-Pro-Lys N-methyltransferase 1 (Homo sapiens) (UniProt Q9BV86). Briefly: Confirmatory qHTS for Inhibitors of N-terminal methyltransferase 1 (NTMT1): MTaseGlo Assay (AID 1645874; active means well fitted curve in the direction sought with a large enough effect; an effect the other way counts as inactive or inconclusive; further: potency means the concentration at half of the fitted maximal effect; nearly all actives have a fitted effect of over 65% in size). Particulars: NTMT1 enzyme, MTase-Glo SAH luminescence. A digest of the protocol: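 MTase-Glo luminescence measured SAH formed by 125 nM NTMT1 from 100 uM SAM and 1 uM SPKRIA peptide over 30 min at room temperature, following 15 min compound preincubation. Percent inhibition against no-enzyme and DMSO controls gave 4-parameter Hill fits.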

The target of assay [6] is Rap guanine nucleotide exchange factor 3 (Homo sapiens) (UniProt O95398). Briefly: Confirmatory qHTS for antagonist of cAMP-regulated guanine nucleotide exchange factor 3 (EPAC1) (AID 1645880; active means well fitted curve in the direction sought with a large enough effect; an effect the other way counts as inactive or inconclusive;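 further: plate controls were DMSO only for no effect and full effect of the ATA control for full effect; nearly all actives have a fitted effect of over 55% in size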). A digest of the protocol:
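Released BODIPY-GDP fluoresces less than Rap1-bound BODIPY-GDP; the signal is followed at 480/540 nm at 5-min intervals over 30 min, after 5 min at room temperature. Reactions contain 100 nM EPAC1, 250 nM RAP1B-BODIPY-GDP and 50 uM GDP; results are normalized to ATA and DMSO.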

For assay [7] the target is unchanged. Briefly: Confirmatory qHTS for agonist of cAMP-regulated guanine nucleotide exchange factor 3 (EPAC1) (AID 1645881; active means well fitted curve in the direction sought with a large enough effect; an effect the other way counts as inactive or inconclusive;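 further: EPAC1 catalysed release of BODIPY-GDP from Rap1B seen as fluorescence loss; 100% = effect of cAMP agonist control; nearly all actives have a fitted effect of over 75% in size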).
Assay [8] concerns the target Rap guanine nucleotide exchange factor 4 (Homo sapiens) (UniProt Q8WZA2). Briefly: Confirmatory qHTS for agonist of cAMP-regulated guanine nucleotide exchange factor 4 (EPAC2) (AID 1645884; active means well fitted curve in the direction sought with a large enough effect; an effect the other way counts as inactive or inconclusive;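 further: nucleotide exchange releases bodipy-GDP from Rap1 and this lowers its fluorescence; on the % scale 0 is the no-effect control and ±100 the full control effect; nearly all actives have a fitted effect of over 65% in size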).

Chain of Rap guanine nucleotide exchange factor 3 (Homo sapiens) (O95398 whole entry, looked up): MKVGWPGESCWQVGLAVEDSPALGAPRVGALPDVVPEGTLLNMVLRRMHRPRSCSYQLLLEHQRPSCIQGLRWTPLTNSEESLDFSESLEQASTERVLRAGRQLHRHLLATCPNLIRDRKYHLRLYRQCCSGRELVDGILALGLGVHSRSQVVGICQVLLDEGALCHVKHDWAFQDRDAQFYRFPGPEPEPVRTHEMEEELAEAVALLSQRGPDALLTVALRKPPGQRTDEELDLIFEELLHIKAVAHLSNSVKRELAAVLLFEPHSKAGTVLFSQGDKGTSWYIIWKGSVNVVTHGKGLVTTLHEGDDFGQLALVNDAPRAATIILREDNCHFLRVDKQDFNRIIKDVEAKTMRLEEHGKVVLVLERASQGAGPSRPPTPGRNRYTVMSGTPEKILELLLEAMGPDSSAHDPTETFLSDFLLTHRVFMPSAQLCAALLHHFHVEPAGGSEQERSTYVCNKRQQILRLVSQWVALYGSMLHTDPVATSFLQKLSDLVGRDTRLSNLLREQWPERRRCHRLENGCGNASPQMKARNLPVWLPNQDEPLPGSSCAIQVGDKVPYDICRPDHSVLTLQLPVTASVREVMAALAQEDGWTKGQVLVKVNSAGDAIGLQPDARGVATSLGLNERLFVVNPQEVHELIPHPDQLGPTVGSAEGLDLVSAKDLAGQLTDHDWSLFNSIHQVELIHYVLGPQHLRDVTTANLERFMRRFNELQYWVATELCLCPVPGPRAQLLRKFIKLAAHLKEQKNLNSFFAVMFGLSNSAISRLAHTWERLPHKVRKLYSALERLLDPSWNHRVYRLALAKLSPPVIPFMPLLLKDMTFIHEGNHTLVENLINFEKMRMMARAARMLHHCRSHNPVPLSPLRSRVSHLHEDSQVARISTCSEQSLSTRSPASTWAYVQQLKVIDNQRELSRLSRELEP
Chain of Rap guanine nucleotide exchange factor 4 (Homo sapiens) (Q8WZA2 whole entry, looked up): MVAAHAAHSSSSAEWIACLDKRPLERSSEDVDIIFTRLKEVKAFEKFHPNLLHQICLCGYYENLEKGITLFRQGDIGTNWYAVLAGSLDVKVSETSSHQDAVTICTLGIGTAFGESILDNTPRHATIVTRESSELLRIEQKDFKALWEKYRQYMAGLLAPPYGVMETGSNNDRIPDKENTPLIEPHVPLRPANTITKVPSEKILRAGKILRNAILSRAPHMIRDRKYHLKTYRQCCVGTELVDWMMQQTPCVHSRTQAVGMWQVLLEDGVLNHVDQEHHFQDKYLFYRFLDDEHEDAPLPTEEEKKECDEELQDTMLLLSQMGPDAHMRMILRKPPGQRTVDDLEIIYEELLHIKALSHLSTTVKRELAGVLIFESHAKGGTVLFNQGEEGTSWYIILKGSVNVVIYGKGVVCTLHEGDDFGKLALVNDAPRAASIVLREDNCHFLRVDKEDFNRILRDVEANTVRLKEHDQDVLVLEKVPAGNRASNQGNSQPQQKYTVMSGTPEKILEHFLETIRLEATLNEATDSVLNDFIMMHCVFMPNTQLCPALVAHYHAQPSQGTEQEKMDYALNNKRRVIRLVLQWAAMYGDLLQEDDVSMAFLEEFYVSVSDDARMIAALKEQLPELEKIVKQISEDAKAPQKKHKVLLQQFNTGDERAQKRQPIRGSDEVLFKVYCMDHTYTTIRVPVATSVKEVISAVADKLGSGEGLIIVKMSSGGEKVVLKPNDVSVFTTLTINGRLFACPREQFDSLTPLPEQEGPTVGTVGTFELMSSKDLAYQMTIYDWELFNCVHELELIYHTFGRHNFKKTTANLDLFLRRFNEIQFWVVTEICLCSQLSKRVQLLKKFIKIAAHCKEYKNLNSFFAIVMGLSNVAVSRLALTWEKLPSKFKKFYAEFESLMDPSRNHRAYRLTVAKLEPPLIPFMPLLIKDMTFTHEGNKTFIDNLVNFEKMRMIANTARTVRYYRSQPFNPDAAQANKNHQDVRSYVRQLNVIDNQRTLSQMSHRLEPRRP
Chain of N-terminal Xaa-Pro-Lys N-methyltransferase 1 (Homo sapiens) (Q9BV86 whole entry, looked up): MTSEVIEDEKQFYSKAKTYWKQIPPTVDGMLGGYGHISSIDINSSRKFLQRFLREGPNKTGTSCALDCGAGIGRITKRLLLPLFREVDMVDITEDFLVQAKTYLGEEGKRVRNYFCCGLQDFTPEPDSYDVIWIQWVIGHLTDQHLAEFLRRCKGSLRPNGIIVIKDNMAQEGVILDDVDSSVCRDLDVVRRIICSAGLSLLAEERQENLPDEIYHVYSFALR
Chain of Papain (Carica papaya) (P00784 whole entry, looked up): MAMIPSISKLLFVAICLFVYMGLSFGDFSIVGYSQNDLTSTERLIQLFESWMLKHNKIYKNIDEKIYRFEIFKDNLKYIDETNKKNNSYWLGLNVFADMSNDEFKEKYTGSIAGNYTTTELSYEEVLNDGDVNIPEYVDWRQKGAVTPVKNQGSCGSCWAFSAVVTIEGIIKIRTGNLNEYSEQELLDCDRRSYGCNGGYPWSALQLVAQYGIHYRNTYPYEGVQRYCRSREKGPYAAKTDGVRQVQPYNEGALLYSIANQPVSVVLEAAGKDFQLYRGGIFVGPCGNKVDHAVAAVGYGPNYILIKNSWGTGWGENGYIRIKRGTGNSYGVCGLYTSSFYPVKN

For the compound `CN1[C@H]2CC(O)C[C@H]1[C@H]1O[C@H]12` (stereo partly specified), the Potency entry in assay [1], in assay [3] and in [4] was “inactive” in each case. Moreover, the activity change, negative = inhibition in assay [2] is 0.905%.
`c1ccc2c(CN3CCNCC3)cccc2c1`: the Potency entry in assay [1], in assay [3] and in [4] was “inactive” throughout. For the same compound, the activity change, negative = inhibition in assay [2] was -23.2%.
For the compound `CCOC(=O)Nc1ccc(NCc2ccc(F)cc2)cc1N`, the Potency entry in assay [1] and in assay [4] was “inactive” each time. For the same compound, in assay [2], the activity change, negative = inhibition was determined as 2.18%.
With `O=C(c1ccc(Nc2nccc(-c3cc4ccccc4s3)n2)cc1)N1CCC(N2CCCC2)CC1`, the Potency in assay [2] was 11.2 µM (active).
On to `COc1ncc(-c2ccc3nccc(-c4ccnnc4)c3c2)cc1NS(=O)(=O)c1ccc(F)cc1F`, for which, in assay [2], the Potency is 2.51 µM (active).
Regarding `O=c1[nH]c2ccccc2n1C1CCN(Cc2ccc(-c3[nH]c4cc5ncnc5cc4nc3-c3ccccc3)cc2)CC1`, in assay [1], the Potency result was “inactive”. For the same compound, the figures for the Potency in [3] and in assay [4] were 2.95 µM (active) and 5.25 µM (active), respectively.
As to `CCC(=O)N1CCN(c2ccc(-n3c(=O)ccc4cnc5ccc(-c6cnc7ccccc7c6)cc5c43)cc2C(F)(F)F)CC1`, in assay [2], the activity change, negative = inhibition was -91.2% [at 27.1 µM].
Consider `CN(C(=O)C(Cl)Cl)c1ccc(OC(=O)c2ccco2)cc1`, for which the Potency result in assay [2] was “inactive”.
For the compound `CCN1C[C@]2(OC(=O)c3ccccc3NC(C)=O)CC[C@H](OC)[C@@]34[C@H]5CC6[C@@H](OC)C[C@](O)(C(C[C@@H]23)[C@@H]14)[C@@]5(O)[C@@H]6OC`, the Potency entry in assay [1], in assay [3] and in [4] was “inactive” in each case. For the same compound, the activity change, negative = inhibition in assay [2] was 1.38%.
Turning to `Cc1c(C(=O)Nc2cccc(C(F)(F)F)c2)cc(-c2ccccc2)n1CCCN1CCOCC1`, the Potency entry in assay [1] was “inactive”. Further, the Potency in assay [3] is 20.9 µM (active); in assay [4], 23.5 µM (active).
Take `CCNC(=O)c1noc(-c2cc(C(C)C)c(O)cc2O)c1-c1ccc(CN2CCOCC2)cc1`: in [2], the activity change, negative = inhibition is -24.6%.
In the case of `O=C(O)c1ccc(O)c2ncc(N3CCOCC3)cc12`, the Potency in assay [2] was 28.2 µM (active).
With `C=CCc1cccc(/C=N/NC(=O)CN2CCN(Cc3ccccc3)CC2)c1O`, the Potency in assay [2] was 31.6 µM (active).
For `CN(C)CCN(C)C(=O)c1ccc(NC(=O)Nc2ccc(-c3nc(N4CCOCC4)c4ccn(CC(F)(F)F)c4n3)cc2)cc1`, the activity change, negative = inhibition in assay [2] was -96.8%.
As to `CCc1cncnc1N1CCN(Cc2nc3ccc(C(F)(F)F)cc3[nH]2)CC1`, in [2], the Potency was 28.2 µM (active).
`CC(C)C[C@H](NC(=O)CNC(=O)c1cc(Cl)ccc1Cl)B(O)O`: in assay [2], the activity change, negative = inhibition is -97.2% and -98.8%.
Turning to `CC(C)[C@H]1C(=O)N[C@H](CO)Cc2c[nH]c3cccc(c23)N1C`, the Potency entry in [2] was “inactive”.
For `Cc1cc(O)ccc1Cl`, the Potency result in assay [1], in [2], in [3] and in assay [4] was “inactive” each time.
For the compound `CN(NC(=O)CC(=O)NN(C)C(=S)c1ccccc1)C(=S)c1ccccc1`, in assay [2], the activity change, negative = inhibition is -97.7%.
With `C[C@@H](Oc1cc(-n2cnc3ccc(CN4CCN(C)CC4)cc32)sc1C(N)=O)c1ccccc1C(F)(F)F`, the activity change, negative = inhibition in assay [2] was -97%.
`O=C(O)CNC(=O)c1c(O)c2ccccc2n(Cc2ccccc2)c1=O`: the Potency result in [1], in assay [3] and in assay [4] was “inactive” throughout. For the same compound, the activity change, negative = inhibition in assay [2] amounted to 2.25%.
For `CN(C)NC(=O)CCC(=O)O`, the Potency result in [1], in [3] and in assay [4] was “inactive” throughout. Besides, the activity change, negative = inhibition in assay [2] is -24.7%.
Consider `COc1ccc(C(=O)c2c(C)n(CCN3CCOCC3)c3cc(I)ccc23)cc1`, for which the Potency entry in [1] is “inactive”. Moreover, the activity change, negative = inhibition in assay [2] was -80.5%. Further, the Potency in assay [3] was 18.6 µM (active); in assay [4] it was 14.8 µM (active).
Regarding `N#C/C(=C1\SCC(c2ccccc2Cl)S1)n1ccnc1` (stereo unspecified), the Potency result in [2] is “inactive”.
Turning to `COCCn1c2c([n+](Cc3cnccn3)c1C)C(=O)c1ccccc1C2=O`, in assay [2], the activity change, negative = inhibition is -98.5%.
For the compound `CC(C)NC(C)Cc1ccc(I)cc1` (stereo unspecified), the Potency entry (in [1]; in the assay with Papain (Carica papaya)) was “inactive” each time.
For `C[C@]12CC[C@H]3[C@@H](CCC4=CC(=O)CC[C@@]43C)[C@H]1CC[C@H]2OC(=O)CCC1CCCC1`, the Potency entry in [1], in assay [3] and in assay [4] was “inactive” throughout. Besides, the activity change, negative = inhibition in assay [2] is -3.52%.
With `COC1=C[C@@H]2[C@@H]3Cc4ccc(OC)c(O)c4[C@]2(CCN3C)CC1=O`, the Potency entry in assay [1], in assay [3] and in [4] was “inactive” throughout. In addition, in assay [2], the activity change, negative = inhibition was -15.7%.
Regarding `Cn1cc(-c2[nH]c3cc(NC(=O)[C@H](N)C4CCCCC4)cc4c3c2C=NNC4=O)cn1`, the Potency in assay [2] was 8.91 µM (active).
In the case of `COc1cc2nc(N3CCCN(C)CC3)nc(NC3CCN(Cc4ccccc4)CC3)c2cc1OC`, the Potency in assay [2] was 3.16 µM (active).
On the same count and under the same terms, with `CCN(CC)c1ccc(C(=C2C=CC(=[N+](CC)CC)C=C2)c2cc(S(=O)(=O)O)ccc2S(=O)(=O)[O-])cc1` the entry was “inactive”; with `Cc1c(C(=O)Nc2ccc(N3C[C@@H](C)O[C@@H](C)C3)nc2)cccc1-c1ccc(OC(F)(F)F)cc1`, “inactive and 12.6 µM (active)”.
Consider `CC(=O)[O][Hg][c]1ccccc1`, for which, in assay [5], the Potency was 1.07 µM (active).
For the compound `CC1=NN=C(c2ccc(N)cc2)c2cc3c(cc2C1)OCO3`, the outcome in assay [6], in assay [7] and in [8] was inactive.
As for `c1ccc(CCCN2CCN(CCOC(c3ccccc3)c3ccccc3)CC2)cc1`, the compound was classed as inactive in assay [7] and in assay [8].
Take `CCCCOC(=O)c1ccccc1C(=O)OCc1ccccc1`: the call in assay [6] was inactive. Further, the activation in assay [8] is 4.15% [at 17.1 µM] (inactive).
Take `Cc1nc(-c2ccc(-c3ccc(C(=O)N4CCc5cc6c(cc54)C4(CCN(C)CC4)CO6)cc3)c(C)c2)no1`: the result in assay [6] was inactive.
With `CCCN(CCC)c1c([N+](=O)[O-])cc(S(N)(=O)=O)cc1[N+](=O)[O-]`, the compound was called inactive in [8].
